These results are taken from paper doi:10.1101/2024.03.05.583629.

This test has as its target pT7_6His-AlfaTag-HOXD13 (human, UniProt P35453 263-343). Briefly: PADIT-seq. The following applies: dsDNA, one strand shown.

Chain of pT7_6His-AlfaTag-HOXD13 (P35453 263-343): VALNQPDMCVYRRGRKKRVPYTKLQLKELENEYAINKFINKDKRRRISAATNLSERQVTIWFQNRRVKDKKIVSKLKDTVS

Regarding “CTCGAGGATATCAAGATCTGGCCTCGGCGTTTTATGAGGAACCTCTAGCTAGCCGACTCACTATAGGGATAATCGCCCTGAGCAAAGACC”, the binding signal came to 3.28 ± 0.127 log2FC.

Sequence “CTCGAGGATATCAAGATCTGGCCTCGGCATTTTAACAGGAACCTCTAGCTAGCCGACTCACTATAGGGATAATCGCCCTGAGCAAAGACC” yielded a binding signal of 2.07 ± 0.0923 log2FC.

In turn, “CTCGAGGATATCAAGATCTGGCCTCGGCGTTTTAGGAGGAACCTCTAGCTAGCCGACTCACTATAGGGATAATCGCCCTGAGCAAAGACC” came in with a binding signal of 1.64 ± 0.105 log2FC.

With “CTCGAGGATATCAAGATCTGGCCTCGGCTTTTTATTAGGAACCTCTAGCTAGCCGACTCACTATAGGGATAATCGCCCTGAGCAAAGACC”, the binding signal is 3.3 ± 0.0796 log2FC.

“CTCGAGGATATCAAGATCTGGCCTCGGCCATTTAAAAGGAACCTCTAGCTAGCCGACTCACTATAGGGATAATCGCCCTGAGCAAAGACC” had a binding signal of 2.3 ± 0.0841 log2FC.

As to “CTCGAGGATATCAAGATCTGGCCTCGGCGCAATAAAAGGAACCTCTAGCTAGCCGACTCACTATAGGGATAATCGCCCTGAGCAAAGACC”, the binding signal came out at 2.76 ± 0.0728 log2FC.

The sequence “CTCGAGGATATCAAGATCTGGCCTCGGCTTTTTATGAGGAACCTCTAGCTAGCCGACTCACTATAGGGATAATCGCCCTGAGCAAAGACC” had a binding signal of 3.46 ± 0.0792 log2FC.

“CTCGAGGATATCAAGATCTGGCCTCGGCGCTTTAAAAGGAACCTCTAGCTAGCCGACTCACTATAGGGATAATCGCCCTGAGCAAAGACC” gave a binding signal of 1.94 ± 0.0663 log2FC.

Sequence “CTCGAGGATATCAAGATCTGGCCTCGGCATGATAAAAGGAACCTCTAGCTAGCCGACTCACTATAGGGATAATCGCCCTGAGCAAAGACC” had a binding signal of 1.61 ± 0.0749 log2FC.

Sequence “CTCGAGGATATCAAGATCTGGCCTCGGCCCGATAAAAGGAACCTCTAGCTAGCCGACTCACTATAGGGATAATCGCCCTGAGCAAAGACC” yielded a binding signal of 1.27 ± 0.0909 log2FC.

For “CTCGAGGATATCAAGATCTGGCCTCGGCGCGGGAGCGGGAACCTCTAGCTAGCCGACTCACTATAGGGATAATCGCCCTGAGCAAAGACC”, the binding signal was -0.635 ± 0.137 log2FC.

“CTCGAGGATATCAAGATCTGGCCTCGGCTTTTTACACGGAACCTCTAGCTAGCCGACTCACTATAGGGATAATCGCCCTGAGCAAAGACC” had a binding signal of 2.25 ± 0.079 log2FC.

Consider “CTCGAGGATATCAAGATCTGGCCTCGGCGTTTTACCTGGAACCTCTAGCTAGCCGACTCACTATAGGGATAATCGCCCTGAGCAAAGACC”, for which the binding signal was -0.352 ± 0.118 log2FC.

Sequence “CTCGAGGATATCAAGATCTGGCCTCGGCTTTTTACTAGGAACCTCTAGCTAGCCGACTCACTATAGGGATAATCGCCCTGAGCAAAGACC” returned a binding signal of 3.21 ± 0.0865 log2FC.

“CTCGAGGATATCAAGATCTGGCCTCGGCTTCCTAAAAGGAACCTCTAGCTAGCCGACTCACTATAGGGATAATCGCCCTGAGCAAAGACC” yielded a binding signal of -0.635 ± 0.152 log2FC.

For the sequence “CTCGAGGATATCAAGATCTGGCCTCGGCATTTTACGAGGAACCTCTAGCTAGCCGACTCACTATAGGGATAATCGCCCTGAGCAAAGACC”, the binding signal was found to be 3.41 ± 0.0937 log2FC.

As to “CTCGAGGATATCAAGATCTGGCCTCGGCCGCCCATCAGGAACCTCTAGCTAGCCGACTCACTATAGGGATAATCGCCCTGAGCAAAGACC”, the binding signal was -1.02 ± 0.114 log2FC.

As for “CTCGAGGATATCAAGATCTGGCCTCGGCTCCGTAAAAGGAACCTCTAGCTAGCCGACTCACTATAGGGATAATCGCCCTGAGCAAAGACC”, the binding signal was 1.22 ± 0.0847 log2FC.

For “CTCGAGGATATCAAGATCTGGCCTCGGCCTTTTAGCTGGAACCTCTAGCTAGCCGACTCACTATAGGGATAATCGCCCTGAGCAAAGACC”, the binding signal is -0.366 ± 0.11 log2FC.

“CTCGAGGATATCAAGATCTGGCCTCGGCCTTTTAAGCGGAACCTCTAGCTAGCCGACTCACTATAGGGATAATCGCCCTGAGCAAAGACC”: the binding signal stood at 0.916 ± 0.0855 log2FC.

For the sequence “CTCGAGGATATCAAGATCTGGCCTCGGCGCTATAAAAGGAACCTCTAGCTAGCCGACTCACTATAGGGATAATCGCCCTGAGCAAAGACC”, the binding signal turned out to be 2.83 ± 0.0721 log2FC.

For the sequence “CTCGAGGATATCAAGATCTGGCCTCGGCCCGGTAAAAGGAACCTCTAGCTAGCCGACTCACTATAGGGATAATCGCCCTGAGCAAAGACC”, the binding signal amounted to 0.409 ± 0.0951 log2FC.

The sequence “CTCGAGGATATCAAGATCTGGCCTCGGCGTTTTAAGAGGAACCTCTAGCTAGCCGACTCACTATAGGGATAATCGCCCTGAGCAAAGACC” yielded a binding signal of 2.61 ± 0.088 log2FC.

For “CTCGAGGATATCAAGATCTGGCCTCGGCGCATTAAAAGGAACCTCTAGCTAGCCGACTCACTATAGGGATAATCGCCCTGAGCAAAGACC”, the binding signal worked out at 1.77 ± 0.0683 log2FC.

“CTCGAGGATATCAAGATCTGGCCTCGGCGTTTTATAGGGAACCTCTAGCTAGCCGACTCACTATAGGGATAATCGCCCTGAGCAAAGACC” showed a binding signal of 3.33 ± 0.0804 log2FC.

For “CTCGAGGATATCAAGATCTGGCCTCGGCGTTTTATTCGGAACCTCTAGCTAGCCGACTCACTATAGGGATAATCGCCCTGAGCAAAGACC”, the binding signal was determined as 1.73 ± 0.0989 log2FC.

“CTCGAGGATATCAAGATCTGGCCTCGGCTTTCTAAAAGGAACCTCTAGCTAGCCGACTCACTATAGGGATAATCGCCCTGAGCAAAGACC” showed a binding signal of -0.511 ± 0.118 log2FC.

As for “CTCGAGGATATCAAGATCTGGCCTCGGCTCCATAAAAGGAACCTCTAGCTAGCCGACTCACTATAGGGATAATCGCCCTGAGCAAAGACC”, the binding signal came out at 2.64 ± 0.0916 log2FC.

As to “CTCGAGGATATCAAGATCTGGCCTCGGCTTGTTAAAAGGAACCTCTAGCTAGCCGACTCACTATAGGGATAATCGCCCTGAGCAAAGACC”, the binding signal was found to be 3.01 ± 0.0792 log2FC.

Sequence “CTCGAGGATATCAAGATCTGGCCTCGGCTTTTTACTGGGAACCTCTAGCTAGCCGACTCACTATAGGGATAATCGCCCTGAGCAAAGACC” returned a binding signal of 2.73 ± 0.0875 log2FC.

Take “CTCGAGGATATCAAGATCTGGCCTCGGCATTTTAGGCGGAACCTCTAGCTAGCCGACTCACTATAGGGATAATCGCCCTGAGCAAAGACC”: the binding signal is -0.396 ± 0.116 log2FC.

“CTCGAGGATATCAAGATCTGGCCTCGGCTGGGTAAAAGGAACCTCTAGCTAGCCGACTCACTATAGGGATAATCGCCCTGAGCAAAGACC”: the binding signal was -0.514 ± 0.0905 log2FC.

Take “CTCGAGGATATCAAGATCTGGCCTCGGCTCTTTAAAAGGAACCTCTAGCTAGCCGACTCACTATAGGGATAATCGCCCTGAGCAAAGACC”: the binding signal worked out at 2.42 ± 0.0868 log2FC.

With “CTCGAGGATATCAAGATCTGGCCTCGGCTTTCCACGCGGAACCTCTAGCTAGCCGACTCACTATAGGGATAATCGCCCTGAGCAAAGACC”, the binding signal was -0.793 ± 0.11 log2FC.

Consider “CTCGAGGATATCAAGATCTGGCCTCGGCGTTCTAAAAGGAACCTCTAGCTAGCCGACTCACTATAGGGATAATCGCCCTGAGCAAAGACC”, for which the binding signal is -0.197 ± 0.0802 log2FC.

“CTCGAGGATATCAAGATCTGGCCTCGGCCTTTTACAAGGAACCTCTAGCTAGCCGACTCACTATAGGGATAATCGCCCTGAGCAAAGACC”: the binding signal amounted to 3.37 ± 0.074 log2FC.

“CTCGAGGATATCAAGATCTGGCCTCGGCCTTTTACATGGAACCTCTAGCTAGCCGACTCACTATAGGGATAATCGCCCTGAGCAAAGACC” came in with a binding signal of 1.85 ± 0.0771 log2FC.

In turn, “CTCGAGGATATCAAGATCTGGCCTCGGCCTTTTAGCCGGAACCTCTAGCTAGCCGACTCACTATAGGGATAATCGCCCTGAGCAAAGACC” came in with a binding signal of -0.235 ± 0.0913 log2FC.

Take “CTCGAGGATATCAAGATCTGGCCTCGGCCTTTTAATGGGAACCTCTAGCTAGCCGACTCACTATAGGGATAATCGCCCTGAGCAAAGACC”: the binding signal was 2.57 ± 0.0798 log2FC.

In turn, “CTCGAGGATATCAAGATCTGGCCTCGGCTCGCTAAAAGGAACCTCTAGCTAGCCGACTCACTATAGGGATAATCGCCCTGAGCAAAGACC” showed a binding signal of 0.138 ± 0.111 log2FC.

Consider “CTCGAGGATATCAAGATCTGGCCTCGGCCGCTTAAAAGGAACCTCTAGCTAGCCGACTCACTATAGGGATAATCGCCCTGAGCAAAGACC”, for which the binding signal amounted to 0.46 ± 0.0911 log2FC.

“CTCGAGGATATCAAGATCTGGCCTCGGCCTTTTATATGGAACCTCTAGCTAGCCGACTCACTATAGGGATAATCGCCCTGAGCAAAGACC” had a binding signal of 2.91 ± 0.0779 log2FC.

As for “CTCGAGGATATCAAGATCTGGCCTCGGCGCCGTAAAAGGAACCTCTAGCTAGCCGACTCACTATAGGGATAATCGCCCTGAGCAAAGACC”, the binding signal was found to be 1.76 ± 0.0756 log2FC.

Take “CTCGAGGATATCAAGATCTGGCCTCGGCCGAATAAAAGGAACCTCTAGCTAGCCGACTCACTATAGGGATAATCGCCCTGAGCAAAGACC”: the binding signal amounted to 1.27 ± 0.0923 log2FC.

Sequence “CTCGAGGATATCAAGATCTGGCCTCGGCAACTTAAAAGGAACCTCTAGCTAGCCGACTCACTATAGGGATAATCGCCCTGAGCAAAGACC” had a binding signal of 0.617 ± 0.0872 log2FC.

“CTCGAGGATATCAAGATCTGGCCTCGGCCGTATAAAAGGAACCTCTAGCTAGCCGACTCACTATAGGGATAATCGCCCTGAGCAAAGACC” returned a binding signal of 2.31 ± 0.0858 log2FC.

Sequence “CTCGAGGATATCAAGATCTGGCCTCGGCCGCCCAAATGGAACCTCTAGCTAGCCGACTCACTATAGGGATAATCGCCCTGAGCAAAGACC” showed a binding signal of -0.854 ± 0.128 log2FC.

As for “CTCGAGGATATCAAGATCTGGCCTCGGCCTTTTACACGGAACCTCTAGCTAGCCGACTCACTATAGGGATAATCGCCCTGAGCAAAGACC”, the binding signal was 1.93 ± 0.075 log2FC.

In turn, “CTCGAGGATATCAAGATCTGGCCTCGGCGTTTTACAAGGAACCTCTAGCTAGCCGACTCACTATAGGGATAATCGCCCTGAGCAAAGACC” showed a binding signal of 3.54 ± 0.0799 log2FC.

As for “CTCGAGGATATCAAGATCTGGCCTCGGCCGCCCATAGGGAACCTCTAGCTAGCCGACTCACTATAGGGATAATCGCCCTGAGCAAAGACC”, the binding signal was -0.685 ± 0.116 log2FC.

With “CTCGAGGATATCAAGATCTGGCCTCGGCATACTAAAAGGAACCTCTAGCTAGCCGACTCACTATAGGGATAATCGCCCTGAGCAAAGACC”, the binding signal worked out at 0.619 ± 0.0967 log2FC.

“CTCGAGGATATCAAGATCTGGCCTCGGCATTTTAAACGGAACCTCTAGCTAGCCGACTCACTATAGGGATAATCGCCCTGAGCAAAGACC”: the binding signal came out at 1.29 ± 0.0911 log2FC.

The sequence “CTCGAGGATATCAAGATCTGGCCTCGGCCTTTTAAGAGGAACCTCTAGCTAGCCGACTCACTATAGGGATAATCGCCCTGAGCAAAGACC” returned a binding signal of 2.52 ± 0.0827 log2FC.

In the case of “CTCGAGGATATCAAGATCTGGCCTCGGCCTCGTAAAAGGAACCTCTAGCTAGCCGACTCACTATAGGGATAATCGCCCTGAGCAAAGACC”, the binding signal is 3.09 ± 0.0876 log2FC.

For “CTCGAGGATATCAAGATCTGGCCTCGGCGTTTTAATTGGAACCTCTAGCTAGCCGACTCACTATAGGGATAATCGCCCTGAGCAAAGACC”, the binding signal was found to be 2.42 ± 0.0771 log2FC.

In the case of “CTCGAGGATATCAAGATCTGGCCTCGGCGTTTTAAACGGAACCTCTAGCTAGCCGACTCACTATAGGGATAATCGCCCTGAGCAAAGACC”, the binding signal is 0.884 ± 0.0954 log2FC.

Sequence “CTCGAGGATATCAAGATCTGGCCTCGGCTAATTAAAAGGAACCTCTAGCTAGCCGACTCACTATAGGGATAATCGCCCTGAGCAAAGACC” had a binding signal of 2.92 ± 0.0818 log2FC.
